According to article PMC5540273 (PLoS ONE, 2017):

Key:
Settings in all cases: concentration: 1 μM, replicates: in singlicate; n = 1
[1] = tested on: MAP3K4
[2] = tested on: MAP4K2
[3] = tested on: MAP4K3
[4] = tested on: MAP4K4
[5] = tested on: MAP4K5
[6] = tested on: MAPKAPK2
[7] = tested on: MAPKAPK5
[8] = tested on: MARK1
[9] = tested on: MARK2
[10] = tested on: MARK3
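Also: KINOMEscan kinase panel screen.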

SMILES	%Inh [1] [%]	%Inh [2] [%]	%Inh [3] [%]	%Inh [4] [%]	%Inh [5] [%]	%Inh [6] [%]	%Inh [7] [%]	%Inh [8] [%]	%Inh [9] [%]	%Inh [10] [%]
COc1cccc(-n2cnc3c(N)ncnc32)c1 [SKF-97416]	31	33	0	0	0	0	1	0	13	37
Cc1c(Cn2c(C)nn3c(=O)cc(N4CCO[C@H](C)C4)nc23)cccc1C(F)(F)F [GSK2373690]	43	0	0	3	0	23	0	0	0	0
OCCCNc1nccc(-c2c(-c3cccc(C(F)(F)F)c3)nn3cc(C(F)(F)F)ccc23)n1 [GW630813]	4	0	0	6	2	7	0	0	0	0
